This passage reports growth reduction results from the supplement of paper PMC12024424.

Counter-ions that a name gives are not always drawn.

This experiment relates to Staphylococcus aureus Sa2 (MRSA, cystic fibrosis isolate). Briefly: growth reduction vs untreated control (OD550); higher = stronger antibacterial activity. Conditions: 0.1 mM; 24 h. On the procedure: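 Single-dose screen of the MedChem Express Drug Repurposing Library (0.1 mM, 1% DMSO) against planktonic MRSA S. aureus Sa2 (CF isolate) in TSB in 96-well plates, 37 °C aerobic, 24 h. Assays were run in triplicate and repeated twice.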
Take `Cc1noc(-c2ccc(-c3ccc(C4(C(=O)O)CC4)cc3)cc2)c1NC(=O)O[C@H](C)c1ccccc1`: the growth reduction worked out at 100%.

In turn, `O=C(O)c1ccc2nc(-c3cc(Cl)cc(Cl)c3)oc2c1` [Tafamidis meglumine] showed a growth reduction of 93.9%.

As to `C#C[C@]1(O)CC[C@H]2[C@@H]3CCC4=CCCC[C@@H]4[C@H]3C(=C)C[C@@]21CC` [Desogestrel], the growth reduction was found to be 99.4%.

`CCCCN(CCCC)CCC(O)c1cc2c(Cl)cc(Cl)cc2c2cc(C(F)(F)F)ccc12` (stereo not given) [Halofantrine hydrochloride]: the growth reduction came out at 100%.

Take `O=C(NCc1c(F)cc(F)cc1F)c1cn2c(c(O)c1=O)C(=O)N1[C@H]3CC[C@H](C3)O[C@@H]1C2` [Bictegravir]: the growth reduction stood at 100%.

With `CC(=O)Oc1ccccc1C(=O)Nc1ncc([N+](=O)[O-])s1` [Nitazoxanide], the growth reduction turned out to be 99.5%.

In turn, `CC(C)(C(=O)NCC(F)(F)C(F)(F)F)C(=O)N[C@@H]1C(=O)Nc2ccccc2-c2ccccc21` showed a growth reduction of 100%.

Take `C=Cc1cc(O)cc2nc(-c3ccc(O)c(F)c3)oc12` [Prinaberel]: the growth reduction is 100%.

The molecule `CSc1ccc2c(c1)N(CCC1CCCCN1C)c1ccccc1S2` (stereo not given) [Thioridazine (hydrochloride)] displayed a growth reduction of 100%.

Take `Cc1ccc(C(=O)Nc2ccc(CN3CCN(C)CC3)c(C(F)(F)F)c2)cc1C#Cc1cnc2[nH]ncc2c1`: the growth reduction was determined as 100%.

Turning to `O=C(O)C[C@H]1CCc2c1[nH]c1ccc(OCc3ccc(C4CCCC4)c(C(F)(F)F)c3)cc21` [Etrasimod], the growth reduction worked out at 99%.

For `COC(=O)C1=C(C)NC(C)=C(C(=O)OC(C)C)C1c1cccc2nonc12` (stereo not given) [Isradipine], the growth reduction came to 100%.

For `CCN1CCN(Cc2ccc(-c3cc4c(N[C@H](C)c5ccccc5)ncnc4[nH]3)cc2)CC1`, the growth reduction was 100%.

`O=C(NS(=O)(=O)c1ccc(Br)s1)c1ccc(Cl)cc1Cl` [Tasisulam] displayed a growth reduction of 100%.

Turning to `O=C(O)c1ccccc1Nc1cccc(C(F)(F)F)c1` [Flufenamic acid], the growth reduction is 93.6%.

Molecule `C=CC(=O)Nc1cc(Nc2nccc(-c3cn(C)c4ccccc34)n2)c(OC)cc1N(C)CCN(C)C` [Osimertinib (dimesylate)] had a growth reduction of 100%.

In the case of `Clc1ccc(CSC(Cn2ccnc2)c2ccc(Cl)cc2Cl)cc1` (stereo not given) [Sulconazole (mononitrate)], the growth reduction is 100%.

In turn, `Cc1c(Cl)c(C)[n+]([O-])c(Cl)c1-c1noc(-c2cc(O)c(O)c([N+](=O)[O-])c2)n1` [Opicapone] registered a growth reduction of 99.2%.

Molecule `CN[C@H]1CN(c2ccc3c(=O)c(C(=O)O)cn(-c4nccs4)c3n2)C[C@@H]1OC` [Voreloxin (Hydrochloride)] gave a growth reduction of 100%.

With `Oc1ccc2c(c1)CC[C@H](c1ccccc1)[C@@H]2c1ccc(OCCN2CCCC2)cc1` [Lasofoxifene (Tartrate)], the growth reduction is 98.2%.

`O=c1[nH]c(=O)n([C@H]2C[C@H](O)[C@@H](CO)O2)cc1F` [Floxuridine]: the growth reduction turned out to be 100%.

Molecule `CC(=O)c1cc2c(o1)C(=O)c1ccccc1C2=O` [Napabucasin] had a growth reduction of 100%.

On to `Cc1cc(CC(C)CC(C)(C)C)n(O)c(=O)c1` (stereo not given) [Piroctone olamine], for which the growth reduction was found to be 100%.

`CCCCN(CCCC)C(=O)CN1C[C@H](c2ccc3c(c2)OCO3)[C@@H](C(=O)O)[C@@H]1c1ccc(OC)cc1` [Atrasentan (hydrochloride)]: the growth reduction came out at 100%.

The molecule `CC1(C)CCC2=C(O1)c1ccccc1C(=O)C2=O` [β-Lapachone] had a growth reduction of 100%.

In the case of `CNCCC(Oc1ccc(C(F)(F)F)cc1)c1ccccc1` (stereo not given) [Fluoxetine (hydrochloride)], the growth reduction was 100%.

On to `Cc1c(Cl)cccc1Nc1ccccc1C(=O)O` [Tolfenamic Acid], for which the growth reduction is 100%.

`CC[C@H]1[C@@H](O)[C@@H]2[C@H](CC[C@]3(C)[C@@H]([C@H](C)CCC(=O)O)CC[C@@H]23)[C@@]2(C)CC[C@@H](O)C[C@@H]12` [Obeticholic acid] showed a growth reduction of 94.4%.

Regarding `CC1=C(C)C(=O)C(CCCCCCCCCC[P+](c2ccccc2)(c2ccccc2)c2ccccc2)=CC1=O` [Visomitin], the growth reduction was 100%.

Molecule `C[C@H]1CNCCCN1S(=O)(=O)c1cccc2cncc(F)c12` [Ripasudil] showed a growth reduction of 100%.

The molecule `O=C(O)CNC(=O)c1nc(Cl)c2ccccc2c1O` showed a growth reduction of 100%.

`COc1cc(NS(C)(=O)=O)ccc1Nc1c2ccccc2nc2ccccc12` [Amsacrine (hydrochloride)] registered a growth reduction of 93.4%.

As to `Cc1cccc(Nc2ccccc2C(=O)O)c1C` [Mefenamic acid], the growth reduction was found to be 97.3%.

`CO[C@H](C(=O)[C@@H](O)[C@@H](C)O)[C@@H]1Cc2cc3cc(O[C@H]4C[C@@H](O[C@H]5C[C@@H](O)[C@H](O)[C@@H](C)O5)[C@H](O)[C@@H](C)O4)c(C)c(O)c3c(O)c2C(=O)[C@H]1O[C@H]1C[C@@H](O[C@H]2C[C@@H](O[C@H]3C[C@](C)(O)[C@H](O)[C@@H](C)O3)[C@@H](O)[C@@H](C)O2)[C@H](O)[C@@H](C)O1` [Plicamycin] had a growth reduction of 99.6%.

The molecule `Clc1ccc(C(Cn2ccnc2)OCc2c(Cl)cccc2Cl)c(Cl)c1` (stereo not given) [Isoconazole (nitrate)] yielded a growth reduction of 100%.

`C=CC(=O)Nc1cc(Nc2nccc(-c3cn(C)c4ccccc34)n2)c(OC)cc1N(C)CCN(C)C` [Osimertinib mesylate] returned a growth reduction of 100%.

`CCCCCCCCc1ccc(CCC(N)(CO)CO)cc1` [Fingolimod] returned a growth reduction of 100%.

For `C=C(C)[C@@H]1CC[C@]2(C(=O)O)CC[C@]3(C)[C@H](CC[C@@H]4[C@@]5(C)CC[C@H](OC(=O)CC(C)(C)C(=O)O)C(C)(C)[C@@H]5CC[C@]43C)[C@@H]12` [Bevirimat], the growth reduction was 96.7%.

The molecule `CCCCc1oc2ccc(NS(C)(=O)=O)cc2c1C(=O)c1ccc(OCCCN(CCCC)CCCC)cc1` [Dronedarone] showed a growth reduction of 96.5%.

For the molecule `O=C(O)c1ccc2nc(-c3cc(Cl)cc(Cl)c3)oc2c1` [Tafamidis], the growth reduction came to 99.5%.
